This is a sample that favours compounds with a hit; in the whole collection about 2.3% have one here.
Tau ThT inhib = tau fibrillization inhibition (ThT binding) | Potency, µM (highest dose often 57.4 µM), for the others: at the highest dose activity, negative = inhibition, most hits filed as inhibitors | 270,000 tested, 2.1% active | P10636 | recombinant tau K18 P301L, heparin-induced fibrillization, ThT fluorescence; note: potency is the fitted concentration of half-maximal effect; nearly all actives have a fitted effect of over 55% in size
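K18 P301L tau (15 uM + 0.24 uM Alexa 594-tagged), heparin 20 uM, NaOAc pH 7, 6 h 37 C; ThT 30 uM, 1 h RT, ex 450/em 510 nm.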
Coupling enz = inhibits coupling enzyme system, counter-screen for aldolase hits. coupling enzyme system counterscreen, AmpLite Red fluorescence. activity change, negative = inhibition, % at 58.2 µM, hits read low. 290,000 tested, 0.67% active; in the data active = activity change below about -30%
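Coupling enzymes only (glyceraldehyde-3-phosphate) + compound, at 57.5 uM final, 10 min RT; add substrate/coupling/AmpLite Red mix, 20 min RT; fluorescence ex 525/em 598 nm. Actives flag coupling-system interference.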
Tau fluor cs = counter-screen for tau fibril formation inhibitors; tau K18 P301L (four-repeat tau fragment) Alexa594 fluorescence, heparin fibrillization; Potency, µM (top dose mostly 57.7 µM), inactives show at the highest dose activity change, negative = decrease; 280,000 tested, 0.93% active; note: potency is the fitted concentration of half-maximal effect; nearly all actives have a fitted effect of over 55% in size
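Human K18 P301L tau (15 uM unlabeled plus 0.24 uM Alexa 594-labeled, final) in 100 mM sodium acetate pH 7 was mixed with compound and 20 uM heparin and incubated 6 hr at 37 C.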
USP1-UAF1 inh = inhibitors of human USP1/UAF1 deubiquitinase; Potency, µM (titrated, usually from 57.1 µM), for the others: top-dose activity change, negative = inhibition, hits mostly inhibitors; AID 743255; 390,000 tested, 0.23% active; recombinant USP1/UAF1, Ub-Rhodamine cleavage fluorescence; note: potency is the fitted concentration of half-maximal effect; nearly all actives have a fitted effect of over 60% in size
Target sequence (O94782 whole entry, looked up): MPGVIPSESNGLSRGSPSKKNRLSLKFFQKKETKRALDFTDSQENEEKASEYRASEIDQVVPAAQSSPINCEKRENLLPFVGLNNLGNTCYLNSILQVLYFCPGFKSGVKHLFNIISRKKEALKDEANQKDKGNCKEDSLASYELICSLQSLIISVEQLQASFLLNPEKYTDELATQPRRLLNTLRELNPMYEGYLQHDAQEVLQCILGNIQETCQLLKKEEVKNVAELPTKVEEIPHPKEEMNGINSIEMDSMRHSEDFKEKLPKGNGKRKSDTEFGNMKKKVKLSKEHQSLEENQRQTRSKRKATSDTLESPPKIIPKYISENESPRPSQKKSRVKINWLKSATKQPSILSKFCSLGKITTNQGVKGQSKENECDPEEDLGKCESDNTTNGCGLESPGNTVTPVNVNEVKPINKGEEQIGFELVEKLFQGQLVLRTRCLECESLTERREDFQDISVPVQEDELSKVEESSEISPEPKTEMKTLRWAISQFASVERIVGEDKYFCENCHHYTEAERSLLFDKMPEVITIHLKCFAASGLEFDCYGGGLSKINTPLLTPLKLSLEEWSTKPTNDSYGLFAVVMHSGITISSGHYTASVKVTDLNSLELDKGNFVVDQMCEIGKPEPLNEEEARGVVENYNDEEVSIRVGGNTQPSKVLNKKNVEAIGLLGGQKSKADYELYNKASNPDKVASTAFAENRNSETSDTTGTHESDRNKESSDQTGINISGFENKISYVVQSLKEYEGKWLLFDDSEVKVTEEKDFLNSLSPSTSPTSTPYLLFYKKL
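High-throughput fluorogenic screen: 1nM USP1/UAF1 complex, Ub-Rho substrate 150nM final, 50mM HEPES pH 7.8 with 0.5mM EDTA, 0.1 mg/ml BSA, 1mM TCEP and 0.01% Tween-20.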
Tau FP inhib = tau fibrillization inhibition (FP) | P10636 | K18 P301L tau heparin fibrillization, Alexa594 FP, 6 h | Potency, µM (titrated, usually from 57.7 µM), for inactives: top-dose activity, negative = inhibition, hits mostly inhibitors | 280,000 tested, 0.39% active | AID 1468; note: potency is the fitted concentration of half-maximal effect; nearly all actives have a fitted effect of over 55% in size
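Read-out: fluorescence polarization of Alexa 594-labeled tau (0.24 uM), 555 nm excitation, 632 nm emission. Mixtures held 15 uM unlabeled K18 P301L, compound and 20 uM heparin, pH 7 acetate buffer, incubated 6 hr at 37 C.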
Active calls of the source: *; ? = inconclusive; · = no result given; ! = a repeat was not active; [ ] = dose if it differs, or a comment. Unless noted, calls come from the whole dose curve; as a rule, active = well fitted curve in the direction sought with a large enough effect; inconclusive = small, poorly fitted or top-dose-only effect, or another doubt; inactive = no such curve, though single readings can be large; an effect the other way counts as inactive or inconclusive. % is set by controls: 0 for no effect and ±100 for the full control effect.

SMILES	Tau ThT inhib	Coupling enz	Tau fluor cs	USP1-UAF1 inh	Tau FP inhib
CCOc1cc(Br)c(C2C(C(=O)OC)=C(C)NC3=C2C(=O)c2ccccc23)cc1OCC (stereo not drawn)	?	·	?	5%	11%
Oc1ccc(-c2nc3ccccn3c2Nc2ccc3c(c2)OCCO3)cc1	?	·	?	-21%	13%
c1ccc2c(c1)Nc1cc3ccccc3cc1S2	2.2µM*	-13	?	6%	?
COc1ccc(/C=N/N=C/c2ccc(OC)cc2)cc1	·	0	·	-22%	·
C[n+]1c(-c2ccccc2)cc2c(=Cc3ccc([N+](=O)[O-])cc3)c3ccccc3n21	·	·	·	3.5µM*	·
COCCN1CCN(Cc2ccc(C(=O)NC(C)C)cc2)C(=O)C1=O	10%	·	0%	-33%	-13%
COc1ccc2c(c1OC)C(=O)O[C@H]2C1c2c(cc3c(c2OC)OCO3)CCN1C (stereo partly drawn)	-11%	-2	-17%	·	?
O=C(NN1C(=O)/C(=C/c2cccs2)SC1=S)c1ccccc1	?	0	-29%	-7%	-3%
O=[N+]([O-])c1ccc(-c2ccc(/C=N/Nc3nc(NCc4ccccc4)nc(N4CCOCC4)n3)o2)cc1	2.8µM*	-1	?	-13%	?
Cc1ccsc1/C=N/NC(=S)NCc1ccccc1	-2%	1	?	-20%	-4%
O=C(N=Nc1c(O)[nH]c2ccccc12)c1cc(-c2ccc(F)cc2)n[nH]1	2.2µM*	1	-16%	-20%	-3%
O=C(COc1ccccc1F)Nc1nnc(SCc2cc(=O)n3ccccc3n2)s1	-10%	·	-1%	-3%	4%
Cc1ccc2[nH]cc(C(c3ccccc3)c3ccc(Cl)s3)c2c1 (stereo not drawn)	?	·	7.9µM*[quencher]	-13%	?
Cc1nc2ccc(NC(=S)NCCCO)cc2nc1C	?	-30*	-24%	-21%	?
CCCNC(=O)OC[C@H]1O[C@@H](CCO/N=C\[C@@H](NS(=O)(=O)c2ccc(C)cc2)[C@H](C)/C=C\CC(=O)OC)C=C[C@@H]1Oc1ccc(OC)cc1	-3%[11.5 µM]	0	-8%[11.6 µM]	·	2%[11.6 µM]
COc1ccc(OC)c(CNS(=O)(=O)c2c(C(=O)N3CCC(C)CC3)c(C)n(C)c2C)c1	6%	·	5%	-8%	4%
Nc1ccc(C(=O)Nc2nc3ccccc3s2)cc1	-8%	1	-29%	2%	2%
COc1ccc2oc(-c3cccc(NC(=O)c4cc([N+](=O)[O-])ccc4N4CCOCC4)c3)nc2c1	?	·	?	-13%	-15%
Cc1ccc(NC(=O)Cn2c(=O)n(Cc3ccc4c(c3)OCO4)c(=O)c3ccccc32)cc1	11%	·	-21%	?	-15%
CN(C)c1ccc(NC(=O)Cn2c(=O)n(Cc3ccccc3)c(=O)c3ccccc32)cc1	?	-1	18µM*[quencher]	-9%	4%
CCOC(=O)/C(=N/Nc1ccc(OC)cc1)N1CCCc2ccccc21	-11%	-42*	?	-4%	11%
COc1ccc(N2CC(c3nc(-c4ccccc4C)no3)CC2=O)cc1Cl (stereo not drawn)	?	·	-22%	?	5%
CCNc1sc(C(=O)c2cccs2)c(N)c1-c1nc2ccccc2s1	8.9µM*	-3	?	-2%	-4%
Clc1ccc(-c2csc(N/N=C\c3cccnc3)n2)cc1	?	2	?	-22%	1%
CC[n+]1c(/C=C/C=C/N(C(C)=O)c2ccccc2)sc2cc(OC)ccc21	13µM*	1	4µM*[fluorescent]	28µM*	12%
SMILES	Tau ThT inhib	Coupling enz	Tau fluor cs	USP1-UAF1 inh	Tau FP inhib
CC1=C(\C=C/C(C)=C/C=C\C(C)=C\C(=O)O)C(C)(C)CCC1	32µM*!	3	-1%	·	?
C/C(=N\NC(=O)c1ccc(Br)cc1)C1C(=O)c2ccccc2C1=O	4µM*	1	?	-12%	?
O=C(O)c1ccc(S(=O)(=O)/N=C2\C=C(Nc3ccccc3F)C(=O)c3ccccc32)cc1	·	-45*	·	2.5µM*	·
CCCCC(CC)CO (stereo not drawn)	·	·	·	-22%	·
OC(c1nc2ccccc2[nH]1)C(O)c1nc2ccccc2[nH]1 (stereo not drawn)	·	0	·	-2%	·
CC(C)c1ccc(CN(Cc2ccco2)c2cnc(S(C)(=O)=O)nc2C(=O)Nc2ccc(F)cc2)cc1	6%	·	-4%	-16%	-4%
c1ccc(-c2nc(-n3ccnc3)nc(-n3ccnc3)n2)cc1	-12%	-51*	-17%	-19%	-2%
COCCNC(=O)C(=O)Nc1c2c(nn1-c1ccccc1)CS(=O)(=O)C2	0%	·	0%	-19%	1%
O=C(Nc1ccc(N2CCCC2)c(Cl)c1)c1ccc([N+](=O)[O-])o1	8.9µM*	-13	14µM*[quencher]	-7%	-3%
Cn1cccc1-c1nc2ccc(NC(=O)c3ccc([N+](=O)[O-])cc3)cc2[nH]1	1.3µM*	-4	?	-13%	0%
CCN(CC)Cc1cc(O)c(CN(CC)CC)cc1O	11µM*	-33*	?	?	?
C/C(CCN1CCCc2nc(C)c(C)cc21)=N\O[C@@H](C)c1cc(-c2c(C)cc(C)cc2C)no1	-1%[11.5 µM]	1	-1%[11.6 µM]	·	7%[11.6 µM]
O=C(CC1Oc2ccccc2NC1=O)NCc1ccccc1 (stereo not drawn)	-18%	0	-10%	-7%	-16%
N#CC1=C2SCN(Cc3ccco3)CN2C(=O)CC1c1ccc(Cl)cc1 (stereo not drawn)	18µM*	-5	-21%	-22%	?
C=CCOC(=O)C1=C(C)NC(SCC(=O)Nc2nccs2)=C(C#N)C1c1ccc(Cl)cc1 (stereo not drawn)	-17%	2	10µM*[quencher]	-7%	?
COc1ccc(C2=CC3=C(Br)C(=O)C(C)(OC(=O)c4ccco4)C(=O)C3=CO2)cc1 (stereo not drawn)	16µM*	0	?	25µM*	?
CCCCC1C(=O)N(c2ccccc2)N(c2ccc(O)cc2)C1=O (stereo not drawn)	16µM*	-3	-25%	?	?
CCOC(=O)N1CCN(C2=Nc3cccc4cccc2c34)CC1	?	-57*	-10%	?	-2%
COC(=O)c1ccc(NC(=O)CC2C(=O)N(c3cccc(C)c3)C(=O)N2Cc2ccco2)cc1 (stereo not drawn)	7%	·	-12%	-21%	-3%
O=C(Nc1ccncc1)Nc1cccc(C(F)(F)F)c1	·	1	·	-21%	·
COc1ccc(-c2cc(-c3ccccc3)c(C#N)c(SCC(O)CS(=O)(=O)Cc3ccc(Cl)cc3)n2)cc1 (stereo not drawn)	-6%	·	?	-27%	?
COc1ccc(Nc2cc(C)c3cc(NC(=O)COc4cccc(C)c4)ccc3n2)cc1	7.1µM*	·	11µM*[quencher]	?	?
O=C1CCCc2c1sc1nc3n(c(=O)c21)CCCCC3	-7%	4	-5%	-18%	5%

Screens from PubChem.
